This is a sample that favours compounds with a hit; in the whole collection about 17% have one here.
DT40 TDP1 no CPT = qHTS for Inhibitors of human tyrosyl-DNA phosphodiesterase 1 (TDP1): qHTS in cells in absence of CPT | DT40 Tdp1-/- hTDP1 cells, no CPT, ATP luminescence, 48 h | Potency, µM (series often up to 46.2 µM), inactives show top-dose activity change, negative = growth inhibition, most hits filed as inhibitors | 420,000 tested, 15% active; note: % is set by controls: 0 for no effect and ±100 for the full control effect; nearly all actives have a fitted effect of over 55% in size
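Luminescent ATP content (CellTiter-Glo) served as the growth readout. Knockout chicken DT40 cells expressing human TDP1 were exposed to compounds without camptothecin for a minimum 48 hr at 37 °C.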
TDP1 cell CPT = qHTS for Inhibitors of human tyrosyl-DNA phosphodiesterase 1 (TDP1): qHTS in cells in presence of CPT; chicken DT40 Tdp1-/-;hTDP1 cells + 20 nM CPT, ATP luminescence, 48 h; Potency, µM (series often up to 46.2 µM), for inactives: at the highest dose activity change, negative = growth inhibition, hits mostly inhibitors; 420,000 tested, 12% active; AID 686979, 2013; note: % is set by controls: 0 for no effect and ±100 for the full control effect; nearly all actives have a fitted effect of over 55% in size
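Chicken DT40 Tdp1-/- cells complemented with human TDP1, 400 cells/well, exposed to compounds plus 20 nM camptothecin for at least 48 h at 37 C; viability read as ATP content by CellTiter-Glo luminescence.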
ClpP mod = qHTS Assay for Activators of ClpP | purified B. subtilis ClpP, FRET peptide cleavage, 20 min | Potency, µM (highest dose often 57.5 µM), for the others: at the top dose activity change, negative = active | 340,000 tested, 1.9% active | AID 651965, 2013; active = well fitted falling curve with a large enough effect; inconclusive = small, poorly fitted or top-dose-only effect; inactive = no such curve, though single readings can be large or run the other way; note: the source files actives as falling curves though it sought activators and does not explain the sign; nearly all actives have a fitted effect of over 65% in size
Target sequence (P80244 whole entry, looked up): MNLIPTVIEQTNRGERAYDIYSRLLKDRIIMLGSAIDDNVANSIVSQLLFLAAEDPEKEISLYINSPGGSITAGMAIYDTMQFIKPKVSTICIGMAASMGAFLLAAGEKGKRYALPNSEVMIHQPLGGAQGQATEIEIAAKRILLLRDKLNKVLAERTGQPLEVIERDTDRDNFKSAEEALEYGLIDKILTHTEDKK
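ClpP 10 microg/mL final, pH 8 Tris/KCl buffer with BSA, glycerol, Tween-20; compound pinned in; FRET-FV substrate; RT 20 min; Ex320/Em430; ΔFRET vs ADEP 5.8 microM, DMSO, no enzyme.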
TDP1 inh = qHTS Assay for Inhibitors of Tyrosyl-DNA Phosphodiesterase (TDP1) | recombinant TDP1, AlphaScreen DNA substrate cleavage | 350,000 tested, 0.28% active | Potency, µM (highest dose often 130 µM), for inactives: at the highest dose activity change, negative = inhibition, actives largely listed as inhibitors | Tyrosyl-DNA phosphodiesterase 1 (Homo sapiens), Q9NUW8; note: % is set by controls: 0 for no effect and ±100 for the full control effect; nearly all actives have a fitted effect of over 40% in size
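Tdp1 1 nM final; 15 min RT w/ cpd; substrate 15 nM, 5 min; beads 10 ug/ml, 10 min; AlphaScreen read. Neg ctrl: no enzyme.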
An asterisk follows results filed as active; ? = inconclusive; / = no result shown; ! = repeats disagree; [ ] = remark or other dose. Unless noted, calls come from the whole dose curve; as a rule, active = well fitted curve in the direction sought with a large enough effect; inconclusive = small, poorly fitted or top-dose-only effect, or another doubt; inactive = no such curve, though single readings can be large; an effect the other way counts as inactive or inconclusive. Potency is the fitted concentration of half-maximal effect.

SMILES	DT40 TDP1 no CPT	TDP1 cell CPT	ClpP mod	TDP1 inh
CCCCCn1c(=O)c(C(=O)Nc2nc(CC(=O)OCC)cs2)c(O)c2ccccc21	4.6µM*	4.1µM*	/	3%
Cn1c(O)c(C2=NN(C(=O)CCl)C(c3ccccc3)C2)c(=O)n(C)c1=O (configuration not stated)	-27%	?	-6%	5%
CCN1C(=O)/C(=C/c2ccc3c(c2)CCN3CCCCl)C(=O)NC1=S	23µM*	?	-1%	6%
O=c1[nH]c2ccccc2n1C1CCN(C(CCc2ccccc2)c2nnnn2C2CCCCC2)CC1 (configuration not stated)	13µM*	21µM*	-1%	/
CCC#N	/	/	/	12%
O=C1Nc2cc(Cl)c(Cl)cc2N2CCNC[C@H]12	?	-31%	/	11%
CC1CCCCN1Cc1c[nH]c2ccccc12 (configuration not stated)	7.3µM*	4.1µM*	-12%	-1%
CC(C)(OOC1(c2ccccc2)NC(=O)c2ccccc21)c1ccccc1 (configuration not stated)	18µM*	?	1%	/
Cc1ccc(CNC(=O)CCCn2c(=O)c3sccc3n(CC(=O)Nc3c(C)cccc3C)c2=O)cc1	-16%	-2%	0%	-7%
COC(=O)C(O)(c1ccc(NC(=S)NC(=O)c2ccccc2)cc1)C(F)(F)F (configuration not stated)	-17%	-18%	1%	9%
CCCNC1=C(C)C(=O)C2=C(C1=O)C(COC(N)=O)[C@]1(OC)C3NC3CN21 (some centres not stated)	0.26µM*	?	1%	1%
COc1ccc(-n2c(=O)[nH]c3ccccc3c2=O)cc1	-10%	-16%	-5%	6%
COc1ccc2c3c1O[C@H]1[C@@H](O)C=C[C@H]4[C@@H](C2)NCC[C@@]341	?	-7%[92.5 µM]	/	/
ClCCN(CCCl)c1ccc(C=Nc2ccc(/C=C/c3ccncc3)cc2)cc1	13µM*	13µM*	-16%	/
CCCN1CCC[C@@H]2Cc3cn[nH]c3C[C@H]21	/	/	/	2%
Cc1ccc(OCC(=O)N2CCN(Cc3cccnc3)CC2)cc1	0%	-25%	1%	-13%
Cn1c(=O)oc2cc(NC(=O)CCl)ccc21	23µM*	13µM*	-3%	6%
Cc1[nH]c2ccc(OCc3ccccc3)cc2c1CCN	13µM*	15µM*	-1%	/
CN1CCN(S(=O)(=O)c2ccc(Cl)nc2)CC1	-1%	11%	-2%	3%
Cc1cccc(Cc2cnc(NC(=O)c3ccc4c(c3)CC(c3ccccc3)OC4=O)s2)c1 (configuration not stated)	21µM*	26µM*	-3%	7%
O=C(Nc1ccc(Cl)cc1)N1CC1	15µM*	8.2µM*	/	/
CN1CCN(c2ncnc3ccc(Br)cc23)CC1	?	26µM*	0%	3%
CSCCC(c1nnnn1C1CCCC1)N1CCC2(CC1)C(=O)NCN2c1ccccc1 (configuration not stated)	?	?	0%	/
COc1ccc(CCn2c(NN=C3CCCCC3)nc3c2c(=O)[nH]c(=O)n3C)cc1	16µM*	?	/	/
COC(=O)c1ccc(NC2=C(Cl)C(=O)OC2OC(=O)c2ccccc2)cc1 (configuration not stated)	?	?	-3%	2%
SMILES	DT40 TDP1 no CPT	TDP1 cell CPT	ClpP mod	TDP1 inh
CCOP(=O)(OCC)c1nc(-c2ccc(Br)cc2)oc1N1CCCCC1	8.2µM*	10µM*	4%	/
CC(C)CNC(=O)c1c(N)n(Cc2ccco2)c2nc3ccccc3nc12	?	?	22µM*	0%
CCOC(=O)C1(c2ccccc2)CCN(CCC(=O)Nc2ccc(C(=O)OC)cc2)CC1	?	21µM*	0%	3%
CC[N+](CC)(CC)CCOC(=O)C(C1CCCC1)C1CCCC1	11µM*	?	/	/
C=C(C=O)C[C@@H]1C[C@H](O)C2OC3C[C@]4(C)OC5/C=C\CC6OC7C(CC=CCC6OC5CCCC4OC3CC2O1)OC1CC2OC3CC(=O)OC3C[C@@H](C)C[C@@]2(C)OC1C[C@@H]7C (some centres not stated)	0.58µM*	0.65µM*	-2%	0%
Nc1ccccc1C(=O)OC1CSC1	-8%	-13%	28µM*	-7%
COC(=O)C1=C(C)NC(COC(N)=O)=C(C(=O)OC(C)C)C1c1cccc(Cl)c1Cl (configuration not stated)	33µM*	30µM*	/	/
CCCC1=Nc2cc(C(=O)NCCc3ccc(OCC)cc3)ccc2Sc2ccccc21	21µM*	?	0%	0%[12.3 µM]
Cc1ccccc1-n1c(/C=C/c2ccc(N(C)C)cc2)nc2ccccc2c1=O	13µM*	16µM*	1%	-5%[12.3 µM]
CC(C)(C#N)O[C@H]1OC(CO)C(O)C(O)C1O (some centres not stated)	1%	-1%	/	13%[56.1 µM]
COc1cccc(OC)c1-c1nn2c(-c3n[nH]c4c3CCC4)nnc2s1	5.6µM*	6.3µM*	4%	-5%
CCC(=NCc1ccc(F)cc1)c1c(O)n(C)c(=O)n(C)c1=O	18µM*	23µM*	1%	4%
CN1C(=O)C(C2c3ccccc3C(=O)N2Cc2ccccc2)C(=O)N(C)C1=O (configuration not stated)	10%	4%	0%	0%
Cc1cccc(NC(=O)c2ncn3c2C(=O)NC[C@H]3C)c1	?	-24%	2%	/
CCCCCN1C(=O)c2ccccc2[C@@]2(C(=O)OCC)Cc3cc(Cl)ccc3[C@@H]12	?	?	0%	/
COc1ccc(CCn2c(O)c(C=Nc3ccc(F)cc3)c(=O)[nH]c2=O)cc1OC	?	?	27%	0%
CC(=O)O[C@H]1[C@H]2[C@@H](OC(=O)Cc3ccccc3)[C@@H](C)C[C@]2(OC(C)=O)C(=O)/C(C)=C/[C@@H]2[C@H](CC[C@@]13CO3)C2(C)C	/	/	/	7%
CC1NCCOC1c1ccccc1 (configuration not stated)	-6%	-1%	/	6%
Cc1ccc(NC(=O)COc2ccc(-c3nn(C)c(=O)c4ccccc34)cc2)cc1	?	?	-21%	3%
CSCCC(c1nnnn1C1CCCCC1)N1CCC(n2c(=O)[nH]c3ccccc32)CC1 (configuration not stated)	9.2µM*	18µM*	1%	/
Cc1cccc(N2C(=O)NC(=O)/C(=C/c3ccc([N+](=O)[O-])o3)C2=O)c1	?	?	-3%	/
O=C1NC(=O)N(c2ccc(Cl)cc2)C(=O)/C1=C\c1ccc(Sc2nc3ccccc3[nH]2)o1	?	16µM*	/	-4%

Screens as filed in PubChem.
